# Of roughly 7,900 targets only a part is listed; those with a hit were picked by preference. About 0.6% of all pairs of compound and target were hits. Unmarked numbers belong to inactive results.
# What was measured:
# Test in all cases: log2 fold change, soluble protein after heating vs DMSO (PISA); higher = thermal stabilisation; K562 cells, 10 uM, 30 min; active = over 0.2 and 3.5 SD of the protein, either way, in both replicates (recomputed)
# [1] = compound: CS(=O)(=O)c1ccc(-c2cnc(N)c(C(=O)Nc3ccccc3)n2)cc1
# Summary of the method: (§1)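 Quantification of soluble protein used TMTpro 16plex LC-MS/MS, with channel sums equalised. Samples were the supernatant after 21,000xg for 90 min of pooled aliquots from K562 cells (2×10^6 cells/mL) treated with 10 μM compound for 30 min, heated for 3 min over 48°C-58°C, and extracted in PBS with 0.5% NP-40 at 4°C. Values, from duplicates, describe thermal stability against control samples on a log2 fold-change scale.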
# [2] = compound: C[C@@H](Oc1cc(-c2cnn(C3CCNCC3)c2)cnc1N)c1c(Cl)ccc(F)c1Cl [crizotinib]
# Summary of the method: as §1
# [3] = compound: C[C@H](Nc1ncnc2nc[nH]c12)c1cc2cccc(Cl)c2c(=O)n1-c1ccccc1 [duvelisib]
# Summary of the method: as §1
# [4] = compound: Cc1cc(Nc2cc(N3CCN(C)CC3)nc(Sc3ccc(NC(=O)C4CC4)cc3)n2)n[nH]1 [tozasertib]
# Summary of the method: as §1
# [5] = compound: Cc1cc(SCc2sc(-c3ccc(C(F)(F)F)cc3)nc2C)ccc1OCC(=O)O
# Summary of the method: as §1
# [6] = compound: Cc1ccc(-n2nc(C(C)(C)C)cc2NC(=O)Nc2ccc(OCCN3CCOCC3)c3ccccc23)cc1 [doramapimod]
# Summary of the method: as §1
# [7] = compound: Cc1ccc(C(=O)N(CCCN)[C@@H](c2nc3cc(Cl)ccc3c(=O)n2Cc2ccccc2)C(C)C)cc1 [ispinesib]
# Summary of the method: as §1
# [8] = compound: Cc1ccc(NC(=O)c2ccc(CN3CC[C@H](N(C)C)C3)c(C(F)(F)F)c2)cc1Nc1nccc(-c2cncnc2)n1 [bafetinib]
# Summary of the method: as §1
# [9] = compound: Cc1cn(-c2cc(NC(=O)c3ccc(C)c(Nc4nccc(-c5cccnc5)n4)c3)cc(C(F)(F)F)c2)cn1 [nilotinib]
# Summary of the method: as §1
# [10] = compound: Cc1nc(Nc2n[nH]c3c2CN(C(=O)N[C@H](CN(C)C)c2ccccc2)C3(C)C)c2sccc2n1
# Summary of the method: as §1
# [11] = compound: Cc1nc(Nc2ncc(C(=O)Nc3c(C)cccc3Cl)s2)cc(N2CCN(CCO)CC2)n1 [dasatinib]
# Summary of the method: as §1
# [12] = compound: Cc1ncc(-c2ccnc(Nc3ccc(S(C)(=O)=O)cc3)n2)n1C(C)C
# Summary of the method: as §1
# [13] = compound: Cn1cc(-c2ccc3nnc(C(F)(F)c4ccc5ncccc5c4)n3n2)cn1
# Summary of the method: as §1
# [14] = compound: Cn1cncc1[C@@](N)(c1ccc(Cl)cc1)c1ccc2c(c1)c(-c1cccc(Cl)c1)cc(=O)n2C [tipifarnib]
# Summary of the method: as §1
# [15] = compound: C[C@@H]1COCCN1C2=NC(=NC(=C2)C3(CC3)S(=O)(=O)C)C4=C5C=CNC5=CC=C4
# Summary of the method: as §1
# [16] = compound: Cc1cc(Nc2cc(CN3CCOCC3)c3nc(C)c(Cc4ccc(Cl)cc4F)n3n2)n[nH]1 [gandotinib]
# Summary of the method: as §1
# [17] = compound: Cc1cccc(CC(=O)N2CCc3c2ccc(-c2cn(C)c4ncnc(N)c24)c3F)n1
# Summary of the method: as §1
# [18] = compound: FC(F)(F)c1ccc(/C=C/c2nc(COc3ccc(CCCCn4ccnn4)cc3)co2)cc1 [mubritinib]
# Summary of the method: as §1
# [19] = compound: C[C@H](C1=CC=C(C=C1)C(=O)NC2=C3C=CNC3=NC=C2)N
# Summary of the method: as §1
# [20] = compound: Cn1cc(-c2ccc3c(c2)CCN3C(=O)Cc2cccc(C(F)(F)F)c2)c2c(N)ncnc21
# Summary of the method: as §1
# Sequence of UniProt Q5BKX5 (Q5BKX5 whole entry, looked up): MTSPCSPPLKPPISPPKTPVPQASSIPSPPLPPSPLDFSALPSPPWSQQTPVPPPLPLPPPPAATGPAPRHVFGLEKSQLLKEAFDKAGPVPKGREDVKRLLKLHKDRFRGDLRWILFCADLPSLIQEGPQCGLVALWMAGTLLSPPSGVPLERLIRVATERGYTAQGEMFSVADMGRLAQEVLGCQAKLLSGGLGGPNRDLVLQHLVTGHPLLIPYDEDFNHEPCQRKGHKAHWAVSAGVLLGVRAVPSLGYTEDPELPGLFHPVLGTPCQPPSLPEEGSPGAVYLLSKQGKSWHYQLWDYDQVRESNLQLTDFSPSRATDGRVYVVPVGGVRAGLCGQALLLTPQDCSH
# Sequence of UniProt Q53ET0 (Q53ET0 whole entry, looked up): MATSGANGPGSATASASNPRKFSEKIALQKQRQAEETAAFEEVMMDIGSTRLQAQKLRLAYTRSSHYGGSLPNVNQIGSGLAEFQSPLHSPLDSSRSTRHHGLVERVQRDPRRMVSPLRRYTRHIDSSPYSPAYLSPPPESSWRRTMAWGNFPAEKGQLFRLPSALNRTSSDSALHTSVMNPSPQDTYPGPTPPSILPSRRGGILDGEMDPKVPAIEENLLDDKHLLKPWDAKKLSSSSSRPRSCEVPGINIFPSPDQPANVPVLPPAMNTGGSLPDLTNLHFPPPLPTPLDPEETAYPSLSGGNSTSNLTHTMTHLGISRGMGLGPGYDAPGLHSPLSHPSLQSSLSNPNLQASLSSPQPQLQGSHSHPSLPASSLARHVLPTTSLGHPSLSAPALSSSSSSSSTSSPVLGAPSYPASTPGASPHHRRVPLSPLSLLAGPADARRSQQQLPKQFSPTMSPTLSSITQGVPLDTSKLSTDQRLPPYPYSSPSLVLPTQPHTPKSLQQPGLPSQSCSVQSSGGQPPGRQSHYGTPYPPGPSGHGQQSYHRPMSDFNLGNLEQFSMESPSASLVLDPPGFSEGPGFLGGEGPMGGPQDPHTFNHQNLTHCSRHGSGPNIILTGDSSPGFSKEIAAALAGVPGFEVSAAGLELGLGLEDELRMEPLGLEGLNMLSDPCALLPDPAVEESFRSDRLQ
# Sequence of UniProt Q13111 (Q13111 whole entry, looked up): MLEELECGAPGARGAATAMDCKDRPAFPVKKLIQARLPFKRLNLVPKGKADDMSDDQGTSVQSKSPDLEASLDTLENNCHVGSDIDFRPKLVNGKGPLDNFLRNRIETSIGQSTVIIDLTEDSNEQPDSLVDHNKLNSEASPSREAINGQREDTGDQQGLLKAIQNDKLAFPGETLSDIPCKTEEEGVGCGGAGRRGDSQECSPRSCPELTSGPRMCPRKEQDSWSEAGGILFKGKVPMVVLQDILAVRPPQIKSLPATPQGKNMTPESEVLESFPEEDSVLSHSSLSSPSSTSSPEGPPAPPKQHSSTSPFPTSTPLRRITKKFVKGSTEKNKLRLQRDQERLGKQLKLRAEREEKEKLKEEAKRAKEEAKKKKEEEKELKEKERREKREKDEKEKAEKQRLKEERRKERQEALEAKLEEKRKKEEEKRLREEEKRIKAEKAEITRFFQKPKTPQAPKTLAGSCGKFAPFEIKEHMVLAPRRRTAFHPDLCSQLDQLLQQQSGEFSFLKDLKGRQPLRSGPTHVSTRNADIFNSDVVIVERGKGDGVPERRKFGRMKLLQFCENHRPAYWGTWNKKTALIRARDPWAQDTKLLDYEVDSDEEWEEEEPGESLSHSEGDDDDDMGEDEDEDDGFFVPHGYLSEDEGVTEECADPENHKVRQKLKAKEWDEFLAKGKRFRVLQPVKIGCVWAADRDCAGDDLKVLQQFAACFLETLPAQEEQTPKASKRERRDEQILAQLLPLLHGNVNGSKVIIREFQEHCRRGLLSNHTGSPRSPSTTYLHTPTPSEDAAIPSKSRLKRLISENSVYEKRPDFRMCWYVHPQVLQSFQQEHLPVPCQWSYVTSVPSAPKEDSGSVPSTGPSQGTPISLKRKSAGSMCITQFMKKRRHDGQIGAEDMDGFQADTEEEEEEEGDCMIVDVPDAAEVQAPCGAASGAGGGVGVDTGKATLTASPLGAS
# Sequence of UniProt P15954 (P15954 whole entry, looked up): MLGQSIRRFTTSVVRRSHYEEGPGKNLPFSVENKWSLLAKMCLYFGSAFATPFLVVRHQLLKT
# Sequence of UniProt Q6ZU80 (Q6ZU80 whole entry, looked up): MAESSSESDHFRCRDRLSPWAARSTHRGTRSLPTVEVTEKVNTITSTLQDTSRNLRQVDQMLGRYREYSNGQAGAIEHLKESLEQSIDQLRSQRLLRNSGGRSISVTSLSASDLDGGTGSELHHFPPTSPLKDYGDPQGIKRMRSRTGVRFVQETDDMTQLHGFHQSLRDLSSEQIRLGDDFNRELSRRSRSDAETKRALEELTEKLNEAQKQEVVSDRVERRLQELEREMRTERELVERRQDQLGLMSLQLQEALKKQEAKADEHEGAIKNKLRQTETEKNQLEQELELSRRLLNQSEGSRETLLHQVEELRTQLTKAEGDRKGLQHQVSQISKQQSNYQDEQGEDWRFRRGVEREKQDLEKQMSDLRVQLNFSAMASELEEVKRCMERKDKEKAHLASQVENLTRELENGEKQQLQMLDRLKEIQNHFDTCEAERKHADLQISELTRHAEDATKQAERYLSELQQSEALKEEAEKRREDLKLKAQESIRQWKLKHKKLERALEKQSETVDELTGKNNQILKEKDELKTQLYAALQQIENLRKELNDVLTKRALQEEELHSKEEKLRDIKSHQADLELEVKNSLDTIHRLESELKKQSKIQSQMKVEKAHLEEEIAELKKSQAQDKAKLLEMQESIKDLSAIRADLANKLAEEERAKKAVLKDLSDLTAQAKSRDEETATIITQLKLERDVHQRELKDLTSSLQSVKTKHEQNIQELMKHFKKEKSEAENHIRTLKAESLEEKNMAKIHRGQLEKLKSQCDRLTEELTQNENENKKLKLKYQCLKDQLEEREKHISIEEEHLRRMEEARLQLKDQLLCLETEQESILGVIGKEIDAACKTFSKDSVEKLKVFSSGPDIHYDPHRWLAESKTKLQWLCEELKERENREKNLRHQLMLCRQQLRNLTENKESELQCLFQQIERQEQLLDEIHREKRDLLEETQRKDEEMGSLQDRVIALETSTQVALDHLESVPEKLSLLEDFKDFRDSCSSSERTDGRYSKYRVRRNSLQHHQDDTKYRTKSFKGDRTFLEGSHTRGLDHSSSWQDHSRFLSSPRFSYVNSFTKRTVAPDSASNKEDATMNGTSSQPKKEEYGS
# Sequence of UniProt Q6P5X5 (Q6P5X5 whole entry, looked up): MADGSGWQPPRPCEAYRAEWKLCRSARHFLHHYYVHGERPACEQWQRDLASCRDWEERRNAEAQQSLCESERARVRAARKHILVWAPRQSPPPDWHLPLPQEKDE
# Sequence of UniProt Q00537 (Q00537 whole entry, looked up): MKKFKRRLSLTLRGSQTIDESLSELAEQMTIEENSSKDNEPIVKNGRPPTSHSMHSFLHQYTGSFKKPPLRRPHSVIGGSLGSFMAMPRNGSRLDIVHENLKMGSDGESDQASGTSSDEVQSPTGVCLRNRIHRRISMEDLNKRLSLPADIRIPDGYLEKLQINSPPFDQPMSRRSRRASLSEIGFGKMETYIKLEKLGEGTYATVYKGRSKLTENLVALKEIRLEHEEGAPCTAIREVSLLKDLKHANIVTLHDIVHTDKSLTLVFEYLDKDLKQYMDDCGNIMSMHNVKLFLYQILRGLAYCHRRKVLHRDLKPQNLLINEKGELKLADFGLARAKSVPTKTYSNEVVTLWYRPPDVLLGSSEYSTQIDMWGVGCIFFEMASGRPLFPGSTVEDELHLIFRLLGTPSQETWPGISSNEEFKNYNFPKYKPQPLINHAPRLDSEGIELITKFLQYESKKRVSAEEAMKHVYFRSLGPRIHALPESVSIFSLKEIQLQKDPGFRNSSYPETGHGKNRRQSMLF
# Sequence of UniProt P24311 (P24311 whole entry, looked up): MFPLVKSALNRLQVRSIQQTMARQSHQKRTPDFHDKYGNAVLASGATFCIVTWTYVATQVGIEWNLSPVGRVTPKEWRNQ
# Sequence of UniProt Q6UUV9 (Q6UUV9 whole entry, looked up): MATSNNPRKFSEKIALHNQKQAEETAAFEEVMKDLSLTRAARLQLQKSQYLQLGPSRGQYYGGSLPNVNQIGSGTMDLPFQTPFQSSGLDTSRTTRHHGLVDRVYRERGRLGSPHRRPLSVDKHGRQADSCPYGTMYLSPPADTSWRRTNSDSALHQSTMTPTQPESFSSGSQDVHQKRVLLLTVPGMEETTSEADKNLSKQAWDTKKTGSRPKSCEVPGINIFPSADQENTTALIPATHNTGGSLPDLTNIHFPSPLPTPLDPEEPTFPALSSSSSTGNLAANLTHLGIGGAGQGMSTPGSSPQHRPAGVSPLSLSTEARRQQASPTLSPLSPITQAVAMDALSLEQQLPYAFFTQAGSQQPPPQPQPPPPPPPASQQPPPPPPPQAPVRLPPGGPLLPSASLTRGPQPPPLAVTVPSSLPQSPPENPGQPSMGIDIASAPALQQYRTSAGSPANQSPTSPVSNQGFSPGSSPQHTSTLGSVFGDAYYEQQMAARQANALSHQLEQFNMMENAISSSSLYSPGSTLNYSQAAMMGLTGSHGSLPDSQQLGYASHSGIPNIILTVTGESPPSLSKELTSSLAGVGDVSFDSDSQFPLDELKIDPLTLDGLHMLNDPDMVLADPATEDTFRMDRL
# Sequence of UniProt Q9H9S4 (Q9H9S4 whole entry, looked up): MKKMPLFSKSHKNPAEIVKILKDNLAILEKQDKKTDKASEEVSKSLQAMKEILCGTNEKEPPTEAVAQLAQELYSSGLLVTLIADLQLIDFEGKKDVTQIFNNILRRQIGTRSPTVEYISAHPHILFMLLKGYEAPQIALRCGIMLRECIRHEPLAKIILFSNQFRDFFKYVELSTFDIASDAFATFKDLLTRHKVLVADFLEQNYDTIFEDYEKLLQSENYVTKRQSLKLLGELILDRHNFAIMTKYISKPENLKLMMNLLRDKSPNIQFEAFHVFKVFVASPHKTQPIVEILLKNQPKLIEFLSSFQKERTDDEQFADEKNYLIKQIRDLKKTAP
Target,log2 fold change [1],log2 fold change [2],log2 fold change [3],log2 fold change [4],log2 fold change [5],log2 fold change [6],log2 fold change [7],log2 fold change [8],log2 fold change [9],log2 fold change [10],log2 fold change [11],log2 fold change [12],log2 fold change [13],log2 fold change [14],log2 fold change [15],log2 fold change [16],log2 fold change [17],log2 fold change [18],log2 fold change [19],log2 fold change [20]
C6orf120 (UniProt Q7Z4R8),0.069,-0.04,-0.052,-0.032,0.113,0.134,-0.07,-0.145,-0.045,0.044,0.029,-0.048,-0.032,0.026,–,–,–,–,–,–
CRTC1 isoform 2 (UniProt Q6UUV9),-0.068,-0.016,0.139,-0.004,-0.076,0.005,-0.11,0.021,–,–,-0.034,–,-0.079,-0.267,0.192,0.008,-0.093,–,–,–
C1D (UniProt Q13901),-0.073,0.06,–,0.005,–,-0.089,0.007,-0.026,0.059,-0.074,–,-0.027,0.018,0.151,-0.107,0.01,-0.013,0.132,–,–
COX7B (UniProt P24311),-0.026,0.013,0.034,0.072,0.014,-0.067,–,0.109,0.053,0.037,0.074,0.01,–,-0.024,0.02,0.05,0.037,0.026,-0.171,-0.011
C22orf39 (UniProt Q6P5X5),0.075,-0.303,0,0.096,-0.135,0.072,-0.207,-0.04,-0.07,0.038,-0.232,-0.12,0.031,-0.071,0.06,–,–,0.031,-0.057,-0.036
CHAF1A (UniProt Q13111),-0.015,0.058,0.051,–,-0.04,0.025,-0.098,-0.154,0.053,0.047,0.016,-0.074,0.002,0.015,-0.058,-0.035,-0.04,0.034,0.15,0.006
CD84 (UniProt Q9UIB8),0.049,–,0.036,-0.055,0.056,–,–,–,–,–,0.169,–,–,–,-0.201,–,–,–,-0.149,-0.117
CDCA2 (UniProt Q69YH5),0.161,0.025,–,-0.159,–,0.088,-0.04,–,0.164,-0.114,–,0.042,-0.215,0.182,0.041,0.098,-0.065,-0.256,-0.021,0.159
CDK17 isoform 2 (UniProt Q00537),0.087,-0.082,-0.006,–,0.126,0.028,–,0.117,–,–,-0.171,–,–,0.037,-0.035,0.057,0.039,-0.04,0.076,-0.07
CENPE (UniProt Q02224),0.231,-0.018,-0.563,-0.155,0.24,0.108,-0.321,0.143,–,–,-0.35,–,-0.123,-0.033,–,0.052,0.069,–,-0.908,0.14
CRTC2 (UniProt Q53ET0),-0.02,-0.077,–,-0.057,–,0.062,0.012,-0.035,0.038,0.01,–,-0.094,-0.081,-0.092,0.08,–,–,0.022,–,–
COMMD1 (UniProt Q8N668),-0.108,-0.022,–,-0.049,–,0.009,-0.112,-0.162,0.009,-0.179,–,-0.057,-0.087,-0.016,-0.092,0.42 (active),-0.085,-0.069,–,–
CEP128 (UniProt Q6ZU80),0.093,0.056,0.183,0.041,-0.07,0.102,–,-0.186,–,–,0.046,–,–,-0.016,–,–,–,0.143,0.157,-0.026
COG2 (UniProt Q14746),-0.029,-0.17,-0.094,-0.153,0.061,0,-0.264,–,-0.169,-0.006,-0.051,0.133,0.245,–,0.094,–,–,-0.035,0.483,-0.074
CDK16 isoform 2 (UniProt Q00536),0.03,-0.036,0.058,–,0.096,-0.022,-0.046,0.038,0.013,0.619 (active),0,0.679 (active),0.013,-0.072,0.06,0.436 (active),-0.047,0.035,-0.07,-0.014
CAB39L (UniProt Q9H9S4),0.13,0.036,-0.014,0.03,0.053,0.024,-0.031,-0.055,–,–,-0.255,–,-0.032,0.042,-0.01,0.448 (active),-0.041,–,–,–
C19orf54 (UniProt Q5BKX5),-0.026,0.025,0.072,0.006,0.032,-0.061,-0.091,–,–,–,-0.175,–,0.14,0.013,0.182,-0.073,0.007,–,0.127,0.03
COX7C (UniProt P15954),0.025,0.147,-0.04,-0.015,-0.114,-0.072,-0.096,-0.066,0.148,-0.041,0.073,-0.158,0.366,0.105,0.028,0.043,-0.077,0.112,–,–
CCNC (UniProt P24863),0.051,-0.004,0.044,–,0.018,0.373 (active),0.059,0.031,–,–,-0.074,–,-0.015,–,0.027,-0.088,0.055,-0.016,0.247,-0.091
CDK4 (UniProt P11802),0.108,-0.108,0.104,–,0.021,0.079,0.094,0.022,-0.121,-0.042,-0.056,0.031,-0.117,0.046,-0.152,–,–,0.054,0.377,-0.084

# Source: the supplement of paper PMC10849652
